Drawing on PubChem BioAssay, this text covers composite z-score and z-score for 5 molecules.

Calls of active or inactive are those of the source.

A short description of test [1]: small molecules captured by biotinylated probe aFSTL3 – biochemical, small-molecule microarray, fluorescence 635/667, stem cell growth factor project, primary screen (AID 1064).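 Further: measures binding of the biotinylated anti-FSTL3 antibody to printed compounds.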 To be noted: higher = more signal.
Test [2] is described as follows: binders from COS7 lysate, DM2A8 probe, primary screen, torsin A project, cell lysate, small-molecule microarray, fluorescence 635/667 (AID 1065). As to conditions: higher = more signal, COS7 lysate expressing mutant human TOR1A.
A short description of test [3]: small molecules captured by biotinylated probe aFGF2 – biochemical, small-molecule microarray, fluorescence 635/667, stem cell growth factor project, primary screen (AID 1067).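 Further: measures binding of biotinylated aFGF2 protein to printed compounds on slides; z-score merges feature fluorescence and signal-to-noise across triplicate slides.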 To be noted: higher = more signal.
Test [4] in a line: small molecules captured by biotinylated probe aFGF10 – biochemical, small-molecule microarray, fluorescence 635/667, stem cell growth factor project, primary screen (AID 1071).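 Further: score merges 667 nm spot intensity and signal to noise from triplicate slides.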 To be noted: higher = more signal.
In test [5] the target is Neurogenic locus notch homolog protein 2 (Homo sapiens) (UniProt Q04721). The test is described as follows: small molecules binding Notch2 protein – biochemical, small-molecule microarray, 635 nm fluorescence, stem cell growth factors, primary screen (AID 1073). As to conditions: higher = more signal.
Chain of Neurogenic locus notch homolog protein 2 (Homo sapiens) (Q04721 whole entry, looked up, canonical isoform): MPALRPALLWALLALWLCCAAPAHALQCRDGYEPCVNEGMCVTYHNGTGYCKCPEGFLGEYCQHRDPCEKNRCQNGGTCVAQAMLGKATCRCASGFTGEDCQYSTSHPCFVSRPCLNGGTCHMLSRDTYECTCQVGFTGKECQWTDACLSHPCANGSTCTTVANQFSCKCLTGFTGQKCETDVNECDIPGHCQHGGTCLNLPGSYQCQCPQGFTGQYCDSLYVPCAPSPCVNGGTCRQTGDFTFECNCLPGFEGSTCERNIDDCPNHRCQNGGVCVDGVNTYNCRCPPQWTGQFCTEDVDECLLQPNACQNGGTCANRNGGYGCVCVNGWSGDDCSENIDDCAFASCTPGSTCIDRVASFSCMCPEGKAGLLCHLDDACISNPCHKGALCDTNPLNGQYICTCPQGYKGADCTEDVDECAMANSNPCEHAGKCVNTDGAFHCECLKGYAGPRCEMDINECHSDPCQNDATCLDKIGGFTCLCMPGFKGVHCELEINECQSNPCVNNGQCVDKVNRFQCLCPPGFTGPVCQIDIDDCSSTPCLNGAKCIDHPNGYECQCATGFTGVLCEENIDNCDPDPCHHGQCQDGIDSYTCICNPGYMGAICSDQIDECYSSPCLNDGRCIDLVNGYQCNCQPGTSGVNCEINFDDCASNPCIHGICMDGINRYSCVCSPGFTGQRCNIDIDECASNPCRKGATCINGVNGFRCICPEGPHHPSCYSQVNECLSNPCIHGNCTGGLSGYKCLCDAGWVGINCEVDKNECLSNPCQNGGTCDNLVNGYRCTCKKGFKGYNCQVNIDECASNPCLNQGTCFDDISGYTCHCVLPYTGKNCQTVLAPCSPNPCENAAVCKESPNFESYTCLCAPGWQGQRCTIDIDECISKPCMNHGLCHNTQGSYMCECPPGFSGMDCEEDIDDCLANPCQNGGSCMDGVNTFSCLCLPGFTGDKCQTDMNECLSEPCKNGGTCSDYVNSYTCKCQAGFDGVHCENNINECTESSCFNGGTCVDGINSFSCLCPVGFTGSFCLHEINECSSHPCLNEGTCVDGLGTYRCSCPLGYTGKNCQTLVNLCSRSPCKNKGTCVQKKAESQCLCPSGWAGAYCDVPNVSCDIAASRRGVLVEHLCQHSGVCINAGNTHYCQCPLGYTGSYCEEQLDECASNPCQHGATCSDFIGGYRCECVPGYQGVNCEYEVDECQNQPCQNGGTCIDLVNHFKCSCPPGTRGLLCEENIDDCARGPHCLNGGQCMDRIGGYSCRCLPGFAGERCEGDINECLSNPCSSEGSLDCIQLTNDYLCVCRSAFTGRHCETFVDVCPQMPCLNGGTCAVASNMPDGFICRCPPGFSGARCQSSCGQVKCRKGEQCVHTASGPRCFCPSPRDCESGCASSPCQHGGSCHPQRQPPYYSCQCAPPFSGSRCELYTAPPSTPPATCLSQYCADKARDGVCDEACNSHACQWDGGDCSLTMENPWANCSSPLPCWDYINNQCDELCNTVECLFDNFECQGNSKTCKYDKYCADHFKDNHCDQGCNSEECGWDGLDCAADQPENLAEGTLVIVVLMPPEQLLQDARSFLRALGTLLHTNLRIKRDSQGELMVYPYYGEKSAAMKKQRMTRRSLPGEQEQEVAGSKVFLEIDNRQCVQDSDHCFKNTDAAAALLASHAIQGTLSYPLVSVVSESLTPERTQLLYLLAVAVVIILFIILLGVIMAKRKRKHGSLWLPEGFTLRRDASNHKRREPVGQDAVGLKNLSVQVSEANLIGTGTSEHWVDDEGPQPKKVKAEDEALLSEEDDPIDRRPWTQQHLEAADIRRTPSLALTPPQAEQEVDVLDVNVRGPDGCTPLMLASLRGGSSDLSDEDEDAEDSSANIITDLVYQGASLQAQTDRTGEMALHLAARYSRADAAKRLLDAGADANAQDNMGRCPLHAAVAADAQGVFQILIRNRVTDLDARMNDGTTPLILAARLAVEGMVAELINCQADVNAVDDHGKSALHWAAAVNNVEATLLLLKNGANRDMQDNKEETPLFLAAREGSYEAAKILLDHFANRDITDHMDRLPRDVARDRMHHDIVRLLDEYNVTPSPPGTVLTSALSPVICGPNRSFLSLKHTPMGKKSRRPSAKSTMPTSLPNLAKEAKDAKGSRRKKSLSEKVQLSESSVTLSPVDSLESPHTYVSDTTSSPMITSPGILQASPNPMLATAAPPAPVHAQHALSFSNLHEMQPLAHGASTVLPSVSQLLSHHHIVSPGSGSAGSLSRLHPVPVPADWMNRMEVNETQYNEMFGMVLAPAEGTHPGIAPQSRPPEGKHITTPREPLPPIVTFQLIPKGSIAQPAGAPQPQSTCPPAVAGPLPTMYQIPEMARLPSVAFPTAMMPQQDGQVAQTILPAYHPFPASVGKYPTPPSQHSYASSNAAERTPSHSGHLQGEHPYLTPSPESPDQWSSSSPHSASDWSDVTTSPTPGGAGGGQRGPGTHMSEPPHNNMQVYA
For test [6], the target named is Pro-neuregulin-1, membrane-bound isoform (Homo sapiens) (UniProt Q02297). The test is described as follows: small molecules binding neuregulin-1 protein – biochemical, small-molecule microarray, fluorescence 635/667, psychiatric disease protein project, primary screen (AID 1075).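 Further: score combines 667 nm spot fluorescence with signal to noise.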 To be noted: NRG1 binding, 635 nm fluorescence, higher = more signal.
Chain of Pro-neuregulin-1, membrane-bound isoform (Homo sapiens) (Q02297 whole entry, looked up, the tested form may be a part, canonical isoform): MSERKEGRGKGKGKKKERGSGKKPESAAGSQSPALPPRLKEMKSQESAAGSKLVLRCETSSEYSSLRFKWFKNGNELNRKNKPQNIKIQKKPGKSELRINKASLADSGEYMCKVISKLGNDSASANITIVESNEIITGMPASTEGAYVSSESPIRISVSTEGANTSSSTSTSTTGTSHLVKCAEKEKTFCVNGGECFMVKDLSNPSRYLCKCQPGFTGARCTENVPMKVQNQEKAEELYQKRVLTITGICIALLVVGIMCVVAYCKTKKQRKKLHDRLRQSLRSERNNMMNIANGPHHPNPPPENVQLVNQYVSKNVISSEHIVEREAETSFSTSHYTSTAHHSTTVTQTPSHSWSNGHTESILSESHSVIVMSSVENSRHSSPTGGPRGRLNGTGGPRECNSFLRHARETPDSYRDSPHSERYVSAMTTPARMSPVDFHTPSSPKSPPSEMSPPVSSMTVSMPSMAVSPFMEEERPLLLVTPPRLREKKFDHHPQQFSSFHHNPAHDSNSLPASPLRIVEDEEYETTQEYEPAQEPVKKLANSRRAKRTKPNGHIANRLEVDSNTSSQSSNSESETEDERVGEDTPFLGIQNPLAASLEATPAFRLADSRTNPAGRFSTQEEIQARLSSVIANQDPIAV
For test [7], the system named is Neuregulin-1 EGF-like domain. The test is described as follows: small molecules binding NRG1 EGF domain – biochemical, small-molecule microarray, 635 nm fluorescence, primary screen (AID 1081).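 Further: binding of the protein to compounds printed on small-molecule microarray slides.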 To be noted: higher = more signal.
The nature of test [8]: FRG1 expression reporter modulators in myotubes – cell-based, C2C12 myotubes, firefly/Renilla luciferase, luminescence, FRG1 inhibition for FSHD, primary screen (AID 1084). To be noted: FRG1 promoter luciferase, higher = more signal, called active from +8 up or from −8 down.
Test [9] is described as follows: small molecules captured by biotinylated probe aFST – biochemical, small-molecule microarray, fluorescence 635/667, stem cell growth factor project, primary screen (AID 1086).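 Further: score merges 667 nm fluorescence with signal-to-noise of each printed compound spot.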 As to conditions: higher = more signal.
The nature of test [10]: binders of probe aHhip on microarray, primary screen, stem cell growth factor project, biochemical, small-molecule microarray, fluorescence 635/667 (AID 1087).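 Further: score merges spot fluorescence at 667nm with spot signal to noise ratio.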 To be noted: higher = more signal.
Test [11] relates to PRMT1 (protein arginine N-methyltransferase 1). The test is described as follows: small molecules binding arginine methyltransferase PRMT1 – biochemical, small-molecule microarray, 635 nm fluorescence, primary screen (AID 1088).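 Further: binding of Prmt1 protein to compounds spotted on small-molecule microarray slides.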 To be noted: higher = more signal.
Test [12] in a line: growth effects on S. cerevisiae YJM789 – YJM789 clinical isolate, OD600, 24 h, basal, primary screen (AID 1089).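 Further: growth of clinical yeast isolate S. cerevisiae YJM 789 seeded 1000 cells per well; test concentration not given here.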 As to conditions: higher = more signal, called active from +8 up or from −8 down.
Test [13] can be described thus: S. pombe growth modifiers, basal conditions – strain 972, OD600, 24 h, no modulator, primary screen (AID 1090).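 Further: basal condition with compound alone and no growth modifier present; test concentration not given here.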 As to conditions: S. pombe 972 growth, higher = more signal, called active from +8 up or from −8 down.
Test [14] can be described thus: budding yeast growth modifiers under rapamycin – strain BY4716, OD600, 96 h, primary screen (AID 1091). Further: test concentration not given here. To be noted: S. cerevisiae BY4716 + rapamycin, higher = more signal, called active from +8 up or from −8 down.
In test [15] the target is Torsin-1A-interacting protein 2 (Homo sapiens) (UniProt Q8NFQ8). The test is described as follows: small molecules binding lysate-expressed LULL1 – cell lysate, human LULL1 lysate, 635/667 nm fluorescence, primary screen (AID 1092).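 Further: score merges per-feature 667 nm fluorescence with signal-to-noise.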 To be noted: small-molecule microarray, hLULL1 lysate binding, 635 nm fluorescence; higher = more signal.
Chain of Torsin-1A-interacting protein 2 (Homo sapiens) (Q8NFQ8 whole entry, looked up): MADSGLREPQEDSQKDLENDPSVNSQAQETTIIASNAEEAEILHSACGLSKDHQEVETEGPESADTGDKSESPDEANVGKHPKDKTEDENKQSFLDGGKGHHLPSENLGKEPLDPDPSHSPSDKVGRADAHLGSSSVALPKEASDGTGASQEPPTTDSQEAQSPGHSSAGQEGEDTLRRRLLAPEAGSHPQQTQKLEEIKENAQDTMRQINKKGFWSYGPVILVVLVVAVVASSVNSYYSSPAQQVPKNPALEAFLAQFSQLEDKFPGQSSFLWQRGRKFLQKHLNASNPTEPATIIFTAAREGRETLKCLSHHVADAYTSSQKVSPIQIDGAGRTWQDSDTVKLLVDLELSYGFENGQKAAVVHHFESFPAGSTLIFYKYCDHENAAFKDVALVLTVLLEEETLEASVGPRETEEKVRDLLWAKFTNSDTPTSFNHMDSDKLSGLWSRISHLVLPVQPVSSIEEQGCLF
The nature of test [16]: optical density change of DRC41 E. coli – strain DRC41, OD650, 24 h, E. coli filamentation project, primary screen (AID 1093).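 Further: MC1000 strain lacking acrAB efflux and sulA so SOS filamentation is blocked; test concentration not given here.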 To be noted: E. coli DRC41 growth, higher = more signal, called active from +8 up or from −8 down.
Test [17] can be described thus: probe aLefty2 binding to arrayed compounds – biochemical, biotinylated probe, 635/667 nm fluorescence, primary screen (AID 1094).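 Further: score merges spot fluorescence near 667 nm with spot signal-to-noise ratio.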 As to conditions: small-molecule microarray, higher = more signal.
For test [18], the system named is Noggin (protein binding on small-molecule microarray). The test is described as follows: small molecules binding Noggin protein – biochemical, 635/667 nm fluorescence, primary screen (AID 1095).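 Further: score merges 667 nm feature fluorescence with signal to noise over triplicate slides.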 To be noted: 635 nm fluorescence, higher = more signal.
For test [19], the target named is Neurogenic locus notch homolog protein 3 (Homo sapiens) (UniProt Q9UM47). The test is described as follows: small molecules binding NOTCH3 protein – biochemical, 635/667 nm fluorescence, primary screen (AID 1096). As to conditions: small-molecule microarray, 635 nm fluorescence, higher = more signal.
Test [20] in a line: probe aEGFR binding to arrayed compounds – biochemical, biotinylated probe, 635/667 nm fluorescence, primary screen (AID 1097).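 Further: probe is a biotinylated anti-EGFR antibody binding compounds printed on slides; score combines fluorescence near 667 nm and signal to noise of each spot.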 To be noted: small-molecule microarray, higher = more signal.

`CCCCNC(=O)c1ccc(C#C[Si](C(C)C)(C(C)C)C(C)C)c(OC(C)=O)c1`: the composite z-score in test [1] is -0.294; in test [2], -0.189; in [3], -0.108; in test [4], 0.493; in [5], 1.57; in test [6], 0.812. Further, the composite z-score is 1.09 in test [7]; 0.207 in test [9]; 0.0722 in test [10]; 0.613 in [11]; 0.765 in test [15]; -0.0916 in test [17]. Further, the composite z-score in test [18] is 0.926; in test [19], 1.05; in test [20], -0.0208. The z-score in [8] was -0.198 (inactive); in test [12] it was -0.272 (inactive); in test [13], -1.61 (inactive); in test [14] it was 0.645 (inactive); in [16] it was -0.423 (inactive).

In the case of `CCN(CC)c1ccc(N2CC=CC34O[C@@H]5/C=C\CCC(C)OC(=O)C5[C@H]3C(=O)N(C(C)CO)[C@@H]4C2=O)cc1` (stereo not given in full), the composite z-score in test [1] was -0.0462; in test [2], -0.362; in test [3], -0.116; in test [4] it was -0.244; in test [5] it was -1.06; in [6], 0.168. Moreover, the composite z-score in test [7] was -0.527; in test [9], -0.293; in test [10], -0.652; in [11], 0.41; in test [15] it was -0.139; in [17], -0.149. Moreover, the composite z-score was 0.07 in test [18], -0.419 in test [19] and -0.206 in [20]. In addition, the z-score is 0.355 (inactive) in test [8]; 0.217 (inactive) in [12]; -1.41 (inactive) in [13]; -0.0932 (inactive) in test [14]; 1.13 (inactive) in [16].

As for `[N-]=[N+]=NCc1ccccc1[C@H]1OC(c2ccc(OCCCO)cc2)=N[C@@]1(CCS(=O)(=O)c1ccccc1)C(=O)NCc1ccccc1`, the composite z-score was determined as 0.174 in test [1]; 0.447 in test [2]; 0.138 in [3]; 0.914 in test [4]; 1.53 in test [5]; 1.33 in [6]. In addition, the composite z-score was found to be 1.24 in test [7]; 0.981 in test [9]; 1.05 in test [10]; 1.55 in test [11]; 3.11 in test [15]; 0.455 in [17]. For the same molecule, the composite z-score in test [18] turned out to be 0.605; in [19], 1.13; in test [20], 0.706. The z-score in [8] was -1.68 (inactive); in [12] it was 1.47 (inactive); in test [13], 0.431 (inactive); in test [14] it was 4.54 (inactive); in test [16], 1.28 (inactive).

As to `COc1cc(NN2C(C(O)c3ccccc3)C=CC3C(=O)N(C)C(=O)C32)cc(OC)c1OC` (stereo not given), the composite z-score was found to be 0.0217 in [1]; 0.48 in test [2]; 0.0074 in [3]; 0.371 in [4]; 1.34 in test [5]; 1.88 in test [6]. Moreover, the composite z-score in [7] is 1.36; in test [9], 0.4; in test [10], -0.0672; in test [11], 1.53; in test [15] it was 2.98; in test [17], 0.12. Moreover, the composite z-score in test [18] was 0.27; in [19] it was 0.832; in test [20], -0.0581. Besides, the z-score in [8] was 0.359 (inactive); in [12], 0.679 (inactive); in test [13], 0.529 (inactive); in [14], 0.328 (inactive); in test [16], -0.852 (inactive).

For the molecule `CCN(CC)c1ccc(N2CC=CC34O[C@@H]5C=CCCOC(=O)C5[C@H]3C(=O)N(CCO)[C@@H]4C2=O)cc1` (stereo not given in full), the composite z-score was 0.171 in [1]; -0.981 in test [2]; -0.18 in [3]; -0.463 in [4]; -0.894 in test [5]; -0.684 in [6]. Also, the composite z-score was 1.52 in test [7]; -0.209 in [9]; -0.137 in test [10]; -1.15 in [11]; -0.66 in [15]; -0.235 in test [17]. Besides, the results for the composite z-score in test [18], in [19] and in test [20] were -1.42, -0.477 and -0.201, respectively. Besides, the z-score was -0.329 (inactive) in [8]; -0.562 (inactive) in test [12]; -1.07 (inactive) in test [13]; -0.315 (inactive) in test [14]; 0.701 (inactive) in [16].
